Test results as given in ChEMBL document CHEMBL1157539, “Thousands of chemical starting points for antimalarial lead identification” (Nature, 2010).

test system: Plasmodium falciparum; test: GSK_TCMDC: Inhibition of Plasmodium falciparum Dd2 in whole red blood cells, using parasite LDH activity as an index of growth. Test compounds present at 2uM; assay type: functional

Compound | Inhibition
O=C(O)C(F)(F)F.c1cc(-c2ccc(CN3CCCC3)cc2)cc(-c2nc3ccccc3[nH]2)c1 | 52%
O=C(Nc1cccc([N+](=O)[O-])c1)Nc1ccc(Cl)c(C(F)(F)F)c1 | 87%
CC(C)C[C@@H]1C(=O)N[C@H](C2Cc3ccccc3C2)C(=O)N1[C@@H](C(=O)O)c1ccc(F)cc1F | 0%
O=C(NC(=O)c1ccccc1)NC1CCN(c2ccnc3cc(Cl)ccc23)C1.O=C(O)C(F)(F)F (centres undefined) | 99%
CCN(CC)CCCCOc1ccc2c(c1)C(=O)c1cc(OCCCCN(CC)CC)ccc1-2.Cl | 44%
Cc1cc(CNCC(CCNc2cc(=O)c3ccccc3[nH]2)NCc2cc(Br)cc(Br)c2)oc1C (centres undefined) | 85%
Br.CCc1c(CCNCCCCCCNCCc2ccc(Br)cc2)ccc(O)c1O | 1%
CCCCCCCc1ccc(-c2c(C)[nH]c(C)c(Cl)c2=O)cn1 | 96%
COc1ccc2nc3cc(Cl)ccc3c(Nc3ccc(O)c(CN4CC5CCC(CC5)C4)c3)c2c1.Cl | 100%
Cc1cc2cc(/C=C/C(=O)NC3CCC(CCN4CCc5ccc(C#N)cc5CC4)CC3)ccc2[nH]1.Cl (centres undefined) | 49%
O=C(Nc1ccc(-c2ccccc2)cc1)Nc1cccc(OCCN2CCCC2)c1.O=C(O)C(F)(F)F | 14%
O=C(NCCCCCCNCc1ccc(-c2ccccc2)cc1)Nc1ccc(Cl)c(Cl)c1 | 2%
CCC(COCc1ccc(Cl)cc1)N(C)CCN(C)C(CC)COCc1ccc(Cl)cc1.Cl (centres undefined) | 78%
CCN(CC)CC#Cc1ccc2[nH]c(C)c(Cl)c(=O)c2c1 | 95%
